High-throughput results: PubChem BioAssay, several laboratories
SKKanGAS inh: SKKanGAS growth inhibition; S. pyogenes SKKanGAS, kanamycin growth, BacTiter-Glo, 6 h; inhibition, % at 7.5 µM; 300,000 tested, 1.3% active; AID 1662;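 active = mean replicate score, as percent of positive control median, at least 50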;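 also: strain carries kanamycin resistance gene driven by streptokinase promoter and grows in 40 µg/ml kanamycin; loss of luminescence reflects streptokinase promoter inhibition or plain growth inhibition; 0% = median of DMSO wells and 100% = positive control at its reference dose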
TPT1 inhibitor: blocks Candida albicans tRNA 2'-phosphotransferase | recombinant caTPT1, FP RNA substrate dephosphorylation | inhibition, % at 5 µM | 300,000 tested, 0.81% active | AID 1962;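 active = inhibition above the mean of all tested compounds plus 3 SD, set per screening campaign, cut at about 24% in these data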;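 also: plate controls were DMSO alone for no effect and ferristatin control at 100 nM for full effect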
PHOSPHO1 block: inhibitors of human PHOSPHO1 phosphatase; Q8TCT1; recombinant PHOSPHO1, absorbance phosphatase assay; inhibition, % at 13.3 µM; 290,000 tested, 1.1% active; in the data active = inhibition above about 60%
Target sequence (Q8TCT1 whole entry, looked up): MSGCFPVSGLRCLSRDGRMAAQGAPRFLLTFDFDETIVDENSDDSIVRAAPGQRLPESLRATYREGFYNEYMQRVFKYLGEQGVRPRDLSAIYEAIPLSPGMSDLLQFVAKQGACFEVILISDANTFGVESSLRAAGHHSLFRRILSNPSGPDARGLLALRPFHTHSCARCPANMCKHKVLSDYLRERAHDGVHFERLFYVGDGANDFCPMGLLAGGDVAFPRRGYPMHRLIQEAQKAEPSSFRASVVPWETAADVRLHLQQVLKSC
Platelet DG rel: platelet dense granule release activity | 300,000 tested, 0.22% active | human platelet-rich plasma, SFLLRN dense granule ATP release, luminescence | inhibition, %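 (compounds screened at 7.5 µM in platelet-rich plasma)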;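 active = mean replicate score, as percent of positive control, at or above 50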
Rtt109 Vps75: blocks Candida albicans Rtt109/Vps75 acetyltransferase activity; Q5AAJ8; purified Rtt109/Vps75, ThioGlo CoA-SH fluorescence, 4 h; inhibition, % at 34.9 µM; 330,000 tested, 0.16% active;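 active = inhibition of at least 50% in every replicate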
Target sequence (Q5AAJ8 whole entry, looked up): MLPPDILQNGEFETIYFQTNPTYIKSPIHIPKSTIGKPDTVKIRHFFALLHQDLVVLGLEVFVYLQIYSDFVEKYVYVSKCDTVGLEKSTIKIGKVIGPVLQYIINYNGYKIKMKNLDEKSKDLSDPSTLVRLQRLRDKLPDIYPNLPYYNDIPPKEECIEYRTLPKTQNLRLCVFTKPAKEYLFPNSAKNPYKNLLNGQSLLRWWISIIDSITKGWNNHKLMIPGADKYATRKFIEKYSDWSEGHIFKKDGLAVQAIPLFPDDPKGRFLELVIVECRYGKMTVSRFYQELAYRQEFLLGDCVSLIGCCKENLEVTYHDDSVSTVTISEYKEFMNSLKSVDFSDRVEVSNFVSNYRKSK
WT yeast gro inh: growth inhibition of WT yeast, mitochondrial fusion screen; inhibition, % at 10 µM; 190,000 tested, 2.1% active; mitochondrial fusion phenotypic screen, WT strain; AID 1362; in the data active = inhibition above about 58%; tested in S. cerevisiae
An asterisk follows results filed as active. The list is not random: actives were taken first. Their share in the collection is about 3.9%.

Screening Cc1ccc2cc(/C=N/Nc3nc4ccccc4[nH]3)c(Cl)nc2c1 returned SKKanGAS inh -7, PHOSPHO1 block 7, Platelet DG rel 38 and WT yeast gro inh 59*.
`CC(C)c1ccc(CN(C(=O)c2cccs2)C2CCS(=O)(=O)C2)cc1` (centres undefined) gave SKKanGAS inh 1, TPT1 inhibitor -2, PHOSPHO1 block 16, Platelet DG rel -6 and Rtt109 Vps75 17.
`CCNC(=O)[C@H]1O[C@@H](n2cnc3c(N)nc(NCCc4ccc(CCC(=O)O)cc4)nc32)[C@H](O)[C@@H]1O` gave SKKanGAS inh -6, TPT1 inhibitor -1, PHOSPHO1 block 8, Platelet DG rel 109* and Rtt109 Vps75 4.
For Cc1ccc2c(c1)/C(=C/c1ccc(F)cc1)C(=O)N2 the results were SKKanGAS inh -15, TPT1 inhibitor 1, PHOSPHO1 block 35, Platelet DG rel -2 and Rtt109 Vps75 0.
CCc1ccc(NC(=S)N(Cc2ccccc2)Cc2ccccn2)cc1 was read as SKKanGAS inh 2, TPT1 inhibitor 1, PHOSPHO1 block 1, Platelet DG rel 3, Rtt109 Vps75 -8 and WT yeast gro inh 68*.
`O=C(O)CCCN1C(=O)/C(=C/c2ccncc2)SC1=S` gave SKKanGAS inh -5, TPT1 inhibitor 0, PHOSPHO1 block 6, Platelet DG rel 1 and Rtt109 Vps75 -9.
Cc1cc(O)c(Sc2ccc(Cl)cc2)c(=O)[nH]1 was read as SKKanGAS inh 1, TPT1 inhibitor -3, Platelet DG rel 0 and Rtt109 Vps75 -25.
`COc1ccc(NC(=O)Nc2cccc3c2O[C@@H](CN(C)CC2CCCCC2)[C@@H](C)CN([C@H](C)CO)C3=O)cc1` gave Rtt109 Vps75 8.
O=C(c1ccc(Cl)cc1)c1oc2ccccc2c1CS(=O)c1ccccc1 (centres undefined) was read as SKKanGAS inh 8, TPT1 inhibitor -5, PHOSPHO1 block 98*, Platelet DG rel 5, Rtt109 Vps75 7 and WT yeast gro inh 48.
Screening Cc1cccc(NC2=NC(C)(C)N=C(N)N2)c1 returned SKKanGAS inh 111*, TPT1 inhibitor 0, PHOSPHO1 block 29, Platelet DG rel 7, Rtt109 Vps75 -5 and WT yeast gro inh -7.
For CCCCNc1c(-c2ccc(SC(C)CC)c(OC)c2)nc2ccc(C)cn12 (centres undefined) the results were SKKanGAS inh 72*, TPT1 inhibitor -2, Platelet DG rel -1 and Rtt109 Vps75 -10.
For O=C(NC1CCN(c2ncccn2)CC1)c1ccccc1Cl the results were SKKanGAS inh -5, TPT1 inhibitor -2, PHOSPHO1 block 31, Platelet DG rel -1 and Rtt109 Vps75 -3.
`CC(=O)N1CCOc2ccc(S(=O)(=O)NC[C@H]3O[C@@H](n4cnc5c(N)ncnc54)[C@H](O)[C@@H]3O)cc21` gave Rtt109 Vps75 1.
`CC1=CC(C)(C)n2c(O)c(N=N)c3c(C)ccc1c32` gave SKKanGAS inh 14, TPT1 inhibitor -4, PHOSPHO1 block -7, Platelet DG rel 4 and Rtt109 Vps75 -8.
CCCn1cnnc1CNC(=O)C1CCC(=O)N(CCCc2ccccc2)C1 (centres undefined) was read as SKKanGAS inh 6, TPT1 inhibitor 1, PHOSPHO1 block 24, Platelet DG rel 0 and Rtt109 Vps75 -4.
For Cc1nn(C)c(N)c1[N+](=O)[O-] the results were SKKanGAS inh 0, TPT1 inhibitor 2, PHOSPHO1 block 3, Platelet DG rel -1 and Rtt109 Vps75 -3.
`COc1ccc(N2CCN(C(=O)c3ccc(Br)cc3)CC2)c([N+](=O)[O-])c1` gave SKKanGAS inh 7, TPT1 inhibitor 3, PHOSPHO1 block 27, Platelet DG rel 4, Rtt109 Vps75 22 and WT yeast gro inh 69*.
For CCOC(=O)CSC1=C(C#N)C(c2ccccc2F)C(C(C)=O)=C(C)N1 (centres undefined) the results were SKKanGAS inh -15, TPT1 inhibitor 1, PHOSPHO1 block -92, Platelet DG rel -4, Rtt109 Vps75 -7 and WT yeast gro inh -1.
`Cn1cccc1/C=C1\SC(=Nc2ccccc2)NC1=O` gave SKKanGAS inh -2, TPT1 inhibitor 2, PHOSPHO1 block 12, Platelet DG rel -38 and Rtt109 Vps75 3.
CCN1CCN(c2nc3c(C)cccn3c(=O)c2C=C(C#N)C#N)CC1 was read as SKKanGAS inh -2, PHOSPHO1 block 31, Platelet DG rel -2 and Rtt109 Vps75 10.
For Clc1cccc(Cl)c1C1Nc2cccc3cccc(c23)N1 the results were SKKanGAS inh 59*, TPT1 inhibitor 2, PHOSPHO1 block 39, Platelet DG rel 11 and Rtt109 Vps75 -1.
Cc1cccc(NC(=S)N(Cc2ccc(Br)cc2)Cc2ccc(C(=O)O)cc2)c1 was read as SKKanGAS inh -9, TPT1 inhibitor -4, PHOSPHO1 block -16, Platelet DG rel 0 and WT yeast gro inh 0.
Screening CCCCC(=O)NNC(=S)NC(=O)c1ccc(C)cc1 returned SKKanGAS inh 10, TPT1 inhibitor -2, PHOSPHO1 block 28, Platelet DG rel -1, Rtt109 Vps75 8 and WT yeast gro inh 42.
`Cc1ccc(Cn2cc(/C=N/NC(=O)Cc3nnc(NC(=O)c4ccc(C)cc4)s3)c3ccccc32)cc1` gave SKKanGAS inh 58*, TPT1 inhibitor -2, PHOSPHO1 block 9, Platelet DG rel 2, Rtt109 Vps75 -1 and WT yeast gro inh -3.
`O=C(NC1=NCCS1)c1cc(-c2cccc(Br)c2)nc2ccccc12` gave SKKanGAS inh 4, TPT1 inhibitor -2, PHOSPHO1 block 15, Platelet DG rel 2, Rtt109 Vps75 -1 and WT yeast gro inh 80*.
`CCOC(=O)CSc1n[nH]c(-c2cccnc2)n1` gave SKKanGAS inh -20, TPT1 inhibitor -1, PHOSPHO1 block 28, Platelet DG rel -4, Rtt109 Vps75 2 and WT yeast gro inh 95*.
Screening Cc1noc(C)c1COc1ccccc1C(=O)N(C)Cc1ccco1 returned Rtt109 Vps75 2.
CCOc1ccc(-c2[nH]ncc2-c2ccc(OC)c(OC)c2)c(O)c1 was read as TPT1 inhibitor 0, PHOSPHO1 block 3, Rtt109 Vps75 -1 and WT yeast gro inh 3.
CNC(=O)c1cc(OCC(F)(F)F)ccc1OCC(F)(F)F was read as SKKanGAS inh 2, TPT1 inhibitor -1, PHOSPHO1 block 61*, Platelet DG rel 6, Rtt109 Vps75 2 and WT yeast gro inh -10.
Screening Cc1ccc(-n2c(-c3c(-c4ccccc4)noc3C)n[nH]c2=S)cc1 returned SKKanGAS inh 3, TPT1 inhibitor 0, PHOSPHO1 block 85*, Platelet DG rel 0, Rtt109 Vps75 13 and WT yeast gro inh -9.
